# In the library only some 10% were active in any assay of this set; here they are far more common.
# hNpr1 antagonist = human Npr1 receptor antagonism; AID 1347048; HEK293 hNpr1 GloSensor cGMP, ANP-stimulated luminescence; Potency, µM (top dose mostly 46.3 µM), without a hit: at the highest dose activity change, negative = inhibition, most hits filed as inhibitors; 76,000 compounds, 1.6% hits; P16066; calls by dose curve; also: nearly all actives have a fitted effect of over 60% in size
#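 HEK293 cells stably expressing human Npr1 and cGMP GloSensor pGS-40F, loaded 2 h with 2% GloSensor reagent, given compound 30 min at room temperature. Luminescence read before and 20 min after 0.1 nM hNppA.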
# FLuc inh = blocks purified firefly luciferase enzyme activity; purified P. pyralis luciferase, luminescence, biochemical; P08659; 76,000 compounds, 2.5% hits; Potency, µM (highest dose often 115 µM), hits mostly inhibitors; also: nearly all actives have a fitted effect of over 65% in size
#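 Purified P. pyralis luciferase (10nM final) in 50mM Tris acetate pH 7.5, 10mM Mg acetate, 0.01% Tween-20, 0.05% BSA with 10uM D-luciferin and 10uM ATP. Compounds titrated qHTS. Luminescence imaged on CCD.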
# HEK cytotox = cytotoxic compounds in HEK 293 cells | AID 1345083 | 94,000 compounds, 6.6% hits | Potency, µM (series often up to 115 µM), inactives show top-dose activity change, negative = cytotoxicity, most hits filed as inhibitors | HEK 293 viability, ATP luminescence (CellTiter-Glo), 48-72 h; also: nearly all actives have a fitted effect of over 60% in size
#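 HEK 293 seeded at 250 cells/well receive compound via pintool. After 48 or 72 hr at 37 degree Celsius, 5% CO2 and 95% humidity, CellTiter-Glo is dispensed and luminescence read following 10 min at room temperature.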
# GPT2 inh = blocks human glutamate pyruvate transaminase 2; Q8TD30; Recombinant GPT2, coupled pyruvate oxidase/HRP Amplex Red fluorescence; Potency, µM (titrated, usually from 57.7 µM), without a hit: at the top dose activity change, negative = inhibition, hits mostly inhibitors; 100,000 compounds, 0.25% hits; AID 1671188; also: nearly all actives have a fitted effect of over 60% in size
# Target sequence (Q8TD30 whole entry, looked up): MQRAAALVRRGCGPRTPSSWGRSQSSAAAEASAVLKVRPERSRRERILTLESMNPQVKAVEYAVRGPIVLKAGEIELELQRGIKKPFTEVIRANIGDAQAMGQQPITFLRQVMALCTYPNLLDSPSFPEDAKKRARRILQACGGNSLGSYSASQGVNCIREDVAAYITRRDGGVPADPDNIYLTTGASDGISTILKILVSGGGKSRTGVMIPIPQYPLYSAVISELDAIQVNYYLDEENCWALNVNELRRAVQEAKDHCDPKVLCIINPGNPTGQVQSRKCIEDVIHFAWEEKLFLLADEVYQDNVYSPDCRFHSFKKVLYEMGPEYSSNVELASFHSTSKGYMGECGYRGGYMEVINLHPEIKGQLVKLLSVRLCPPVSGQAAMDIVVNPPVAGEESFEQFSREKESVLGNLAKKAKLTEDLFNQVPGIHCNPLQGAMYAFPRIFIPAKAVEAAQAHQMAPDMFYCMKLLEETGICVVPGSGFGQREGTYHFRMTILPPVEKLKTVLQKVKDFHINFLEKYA
#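 Recombinant GPT2 (10ng/uL) with 250uM a-KG and 2mM L-alanine, 30 min at room temperature, in HEPES pH 7.5 buffer. Pyruvate detected by pyruvate oxidase/HRP/Amplex Red fluorescence after 30 min in the dark; AOA (50uM) as positive control.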
# 3T3 cytotox = cytotoxic compounds in NIH 3T3 cells | Potency, µM (highest dose often 96.7 µM), without a hit: top-dose activity change, negative = cytotoxicity, usual class: inhibitors | NIH 3T3 viability, CellTiter-Glo ATP luminescence, 48-72 h | 94,000 compounds, 4.3% hits | AID 1345082; also: nearly all actives have a fitted effect of over 55% in size
#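 Cytotoxicity is measured as loss of cellular ATP: NIH 3T3 cells (400/well) are exposed to compound for 48 or 72 hr at 37 °C, then CellTiter-Glo luminescence is imaged after 10 min at room temperature.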
# Active calls of the source: *; i = inactive; ? = inconclusive; . = not tested or not shown; [ ] = dose if it differs, or a comment. Unless noted, calls follow the shape of the dose curve; as a rule, active = well fitted curve in the direction sought with a large enough effect; inconclusive = small, poorly fitted or top-dose-only effect, or another doubt; inactive = no such curve, though single readings can be large; an effect the other way counts as inactive or inconclusive. % is scaled to controls: 0 for no effect and ±100 for the full control effect; potency is read from the fitted curve at half-maximal effect.
SMILES,hNpr1 antagonist,FLuc inh,HEK cytotox,GPT2 inh,3T3 cytotox
COCCNC(=O)CCc1nc(C2CCCN2C(=O)c2ccccc2)no1 (centres undefined),.,.,-0.5%,-12.4%,-12.0%
COCCN[C@@H]1C[C@@H]2c3[nH]c4ccccc4c3C[C@@H](C(=O)OC)N2[C@H](c2cccc(OC)c2)C1,?,i,22.4µM*,?,?
Cc1ccc(-c2cc3c(=O)n(CCNC(=O)c4cc(F)ccc4F)ccn3n2)cc1C,-14.9%,?,39.8µM*,i,?
Cc1cnc(CCNC(=O)C2(c3ccccc3)CC2)n1CC1CC1,.,.,-20.3%,-5.0%,-26.0%
Cc1ccc(-c2cccc(CN3CCCC3C(=O)NCc3ccc(F)cc3F)c2)cc1Cl (centres undefined),.,.,44.7µM*,.,?
COc1cccc(CN2CCC(Cn3c(C)cnc3-c3ccccc3)CC2)c1OC,.,.,?,-4.0%,-29.6%
CN1C(=O)c2cccn2CC1CNC(=O)CCc1nc2ccccc2s1 (centres undefined),-9.4%,i,0.0%,-2.4%,-9.0%
CN(C)C(=O)c1ccc(-c2ccc(N3CCCCCC3)nc2)cc1,-23.4%,17.8µM*,31.6µM*,1.2%,?
COc1ccnc(-c2nnc3ccc(N(C)c4ccccc4)nn23)c1,-12.6%[70.6 µM],i,44.7µM*,0.6%[88.5 µM],20µM*
Cc1nn(-c2ccc(F)cc2)c(C)c1[C@@H]1C=C[C@@H](NS(=O)(=O)c2cccs2)C1,-13.2%[70.6 µM],i,?,?,?
C[C@]1(CO)[C@H]2Cc3sc(NC(=O)c4ccc(F)cc4)nc3[C@@H](CC(=O)NC3CCCC3)[C@]2(C)CC[C@H]1O,-0.8%,i,?,?,44.7µM*
O[C@@H]1C[C@@H](c2nc(-c3ccc(F)cc3)no2)N(CC2CCCCC2)C1,0.0%[70.6 µM],?,-23.6%[172 µM],i,-17.0%[174 µM]
COC(=O)[C@@H]1Cc2c([nH]c3ccccc23)[C@H]2C[C@@H](NCCNC(C)=O)C[C@@H](c3ccc(C(C)C)cc3)N21,-25.2%,i,12.6µM*,-1.7%,28.2µM*
COCCOc1ncccc1-c1noc([C@@H]2CCCN2Cc2cccc(C#N)c2)n1,0.9%[70.6 µM],i,?,-3.1%[88.5 µM],-15.7%[174 µM]
Cc1noc(C)c1CC(=O)NC1CCCc2c1[nH]c1ccccc21 (centres undefined),-18.3%,i,?,-13.0%,39.8µM*
Cc1ccc2nc(CO[C@H]3CN(C(=O)C4CCOCC4)C[C@H]3F)[nH]c2c1,-2.6%[70.6 µM],i,-8.3%[172 µM],?,2.6%[138 µM]
CC1CCN(C(=O)C[C@@H]2c3nc(NC(=O)c4ccc(F)cc4)sc3C[C@@H]3[C@](C)(CO)[C@H](O)CC[C@]32C)CC1,-0.5%,i,?,-6.0%,79.4µM*
O=C(c1ccc(C(F)(F)F)cc1)N1CCC2(CC1)CC(c1cccc(C(F)(F)F)c1)=NO2,-26.2%,i,39.8µM*,-0.9%,?
Fc1ccc(Nc2cc3c(cn2)CN(Cc2ccncc2)CCN3)cc1Cl,17.8µM*,?,31.6µM*,0.6%[88.5 µM],20µM*
COc1ccc(NC(=O)c2ccc3c(c2)N(C)C2CCCCCN2C3=O)cc1Cl (centres undefined),-7.4%,i,44.7µM*,i,39.8µM*
O=C(Nc1cccc(Cl)c1)c1cc(-c2ccc[nH]2)n[nH]1,?,1.58µM*,-3.1%,i,-2.8%
CC(C)N[C@H]1C[C@@H](Cc2cc(CC3CCCCC3)on2)C1(C)C,8.0%[70.6 µM],i,31.6µM*,i,44.7µM*
COc1ccccc1CC(=O)N1CCCc2ncc(C(=O)N3CCCC[C@@H]3c3ccccc3)cc21,-1.6%,i,?,-3.9%,-17.9%
Fc1cccc(CN2CCNc3cc(Nc4cccnc4)ncc3C2)c1,-8.6%[70.6 µM],35.5µM*,?,?,31.6µM*
COc1ccc(NC(=O)c2ccc3c(c2)NC(C)(COc2ccc4[nH]ccc4c2)CO3)cn1 (centres undefined),-26.7%,i,?,4.1%,?
SMILES,hNpr1 antagonist,FLuc inh,HEK cytotox,GPT2 inh,3T3 cytotox
COc1cccc(-c2c(C(=O)NCc3ccc(F)c(F)c3)nc3sccn23)c1,.,.,?,2.6%,?
C[C@H]1CCCN1C(=O)c1nnc(COc2ccc(F)c(F)c2)n1-c1cccnc1,-4.6%[70.6 µM],i,?,-8.2%[88.5 µM],25.1µM*
CCN1c2cc(C(=O)Nc3ccc(C(C)C)cc3)ccc2C(=O)N2CCCCC21 (centres undefined),4.0%,?,17.8µM*,1.0%,?
O=C(c1ccccc1Cl)N1CCN(C(=O)c2nc3cccnc3n(CCc3ccccc3)c2=O)CC1,.,.,?,2.7%,-15.3%
COc1ccc(-c2[nH]ncc2CN2CCCN(S(=O)(=O)c3ccccc3)CCC(=O)NCC2)cc1,3.7%,i,?,-3.8%,?
COc1ccc(N2CCN(C(=O)c3ccc4c(c3)C(O)CCCCCN4C)CC2)cc1 (centres undefined),?,i,?,i,?
COc1ccccc1-c1cc(C(=O)NCc2c(C)cc(C)[nH]c2=O)c2c(c1)ncn2C,4.8%[70.6 µM],i,?,-8.9%[88.5 µM],39.8µM*
O=C(Cc1ccc2c(c1)OCO2)NCc1cccnc1N1CCOCC1,1.7%,28.2µM*,-10.1%,-20.8%,-17.1%
COc1cccc(-c2ccc(CN3CCCC(NC(=O)C4CCCC4)C3)cc2)c1 (centres undefined),.,.,20µM*,.,35.5µM*
Cc1nn(-c2ccccc2)c2c1C(C)N(CC1CN(Cc3ccc(C(F)(F)F)cc3)C1)C2=O (centres undefined),.,.,31.6µM*,.,39.8µM*
O=C(c1ccc(Cl)cc1)N1CC2(CCN(C3CCCCC3)CC2)Cc2ccccc21,.,.,?,-12.7%,?
O=C(c1ccc(-c2ccc(N3CCCCCC3)nc2)cc1)N1CCCC1,?,?,28.2µM*,1.5%,31.6µM*
O=C1N(C2CCNCC2)C(c2ccncc2)C12CCCCC2 (centres undefined),7.6%,i,-6.2%,4.4%,i
COc1cccc(CC(=O)Nc2ccc3c(N4CCCCC4)ncnc3c2)c1,?,i,31.6µM*,-1.9%,?
COc1cccc(CNC(=O)CNC(=O)c2ccc(-c3cccc(C(F)(F)F)c3)cc2)c1,.,.,0.9%,i,-0.9%
Cc1noc(C)c1-c1cc(-c2cccc3cc[nH]c23)cn2cncc12,?,i,?,-30.1%[88.5 µM],28.2µM*
Cc1nn2c(c1-c1ccccc1Oc1ccccc1)N(C(=O)c1ccnn1C)CCC2,-15.2%[70.6 µM],i,?,1.8%[88.5 µM],-22.5%[138 µM]
C=CCN(C)C(=O)[C@@H](C)C1CC[C@@]2(C)Cc3sc(NC(=O)C4CC4)nc3[C@@H](C)[C@@H]2[C@H]1O (some centres undefined),3.9%,i,i,i,-6.3%
CO[C@H]1C(=O)N(C(C)C)[C@H]1C1CCN(C(=O)Cc2ccccc2)CC1,.,.,-3.8%,4.9%,-8.3%
CN(Cc1ccccc1)Cc1cc(C[C@H]2CNCC[C@H]2CC(=O)NC2CCCCC2)no1,-3.0%,i,?,-17.5%,79.4µM*

# Source: PubChem
